From PubChem
aDG glyco act = increases alpha dystroglycan glycosylation | Pro5-aDG cells, alpha-DG glycosylation AlphaScreen (IIH6); 0% Pro5, 100% B10-LARGE cell signal | activation, % at 10 µM | hit rate 0.22% among 360,000 | AID 624168;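 active = activation of at least 8% versus controls, or a plate z-score of at least 8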;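 note: Pro5 are CHO cells carrying HIG-tagged alpha-DG that lacks glycosylation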
H9c2 protect = modulators protecting cardiomyocytes from myocardial damage | AID 588492 | hit rate 0.63% among 360,000 | H9c2 cardiomyocytes, H2O2 injury protection, ATPLite, 2 h | protection from H2O2 cell death, % at 20 µM;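 active = compounds giving at least 50% protection of heart cells from peroxide-induced death in the single-dose screen, raw or plate-pattern-corrected value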
SUMO Mot1 rescue = inhibitors of SUMOylation pathway: yeast Mot1-301 growth rescue | S. cerevisiae Mot1-301 growth rescue, ATP luminescence, 38.5C; percent above DMSO median, 100 means doubled | growth rescue, % at 18.8 µM | hit rate 1% among 320,000;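 active = every valid replicate shows activation above 250% relative to neutral control wells; inactive = the rest, any valid replicate at or below 250%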
FAS TE block = inhibitors of human fatty acid synthase thioesterase domain | recombinant FAS-TE, OMFH fluorogenic substrate, fluorescence endpoint | hit rate 0.67% among 360,000 | inhibition, % at 15 µM;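 active = compounds whose normalised, plate-corrected inhibition of enzyme fluorescence in the single-dose primary screen is 50% or more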
Target sequence (P49327 whole entry, looked up, the tested form may be a part): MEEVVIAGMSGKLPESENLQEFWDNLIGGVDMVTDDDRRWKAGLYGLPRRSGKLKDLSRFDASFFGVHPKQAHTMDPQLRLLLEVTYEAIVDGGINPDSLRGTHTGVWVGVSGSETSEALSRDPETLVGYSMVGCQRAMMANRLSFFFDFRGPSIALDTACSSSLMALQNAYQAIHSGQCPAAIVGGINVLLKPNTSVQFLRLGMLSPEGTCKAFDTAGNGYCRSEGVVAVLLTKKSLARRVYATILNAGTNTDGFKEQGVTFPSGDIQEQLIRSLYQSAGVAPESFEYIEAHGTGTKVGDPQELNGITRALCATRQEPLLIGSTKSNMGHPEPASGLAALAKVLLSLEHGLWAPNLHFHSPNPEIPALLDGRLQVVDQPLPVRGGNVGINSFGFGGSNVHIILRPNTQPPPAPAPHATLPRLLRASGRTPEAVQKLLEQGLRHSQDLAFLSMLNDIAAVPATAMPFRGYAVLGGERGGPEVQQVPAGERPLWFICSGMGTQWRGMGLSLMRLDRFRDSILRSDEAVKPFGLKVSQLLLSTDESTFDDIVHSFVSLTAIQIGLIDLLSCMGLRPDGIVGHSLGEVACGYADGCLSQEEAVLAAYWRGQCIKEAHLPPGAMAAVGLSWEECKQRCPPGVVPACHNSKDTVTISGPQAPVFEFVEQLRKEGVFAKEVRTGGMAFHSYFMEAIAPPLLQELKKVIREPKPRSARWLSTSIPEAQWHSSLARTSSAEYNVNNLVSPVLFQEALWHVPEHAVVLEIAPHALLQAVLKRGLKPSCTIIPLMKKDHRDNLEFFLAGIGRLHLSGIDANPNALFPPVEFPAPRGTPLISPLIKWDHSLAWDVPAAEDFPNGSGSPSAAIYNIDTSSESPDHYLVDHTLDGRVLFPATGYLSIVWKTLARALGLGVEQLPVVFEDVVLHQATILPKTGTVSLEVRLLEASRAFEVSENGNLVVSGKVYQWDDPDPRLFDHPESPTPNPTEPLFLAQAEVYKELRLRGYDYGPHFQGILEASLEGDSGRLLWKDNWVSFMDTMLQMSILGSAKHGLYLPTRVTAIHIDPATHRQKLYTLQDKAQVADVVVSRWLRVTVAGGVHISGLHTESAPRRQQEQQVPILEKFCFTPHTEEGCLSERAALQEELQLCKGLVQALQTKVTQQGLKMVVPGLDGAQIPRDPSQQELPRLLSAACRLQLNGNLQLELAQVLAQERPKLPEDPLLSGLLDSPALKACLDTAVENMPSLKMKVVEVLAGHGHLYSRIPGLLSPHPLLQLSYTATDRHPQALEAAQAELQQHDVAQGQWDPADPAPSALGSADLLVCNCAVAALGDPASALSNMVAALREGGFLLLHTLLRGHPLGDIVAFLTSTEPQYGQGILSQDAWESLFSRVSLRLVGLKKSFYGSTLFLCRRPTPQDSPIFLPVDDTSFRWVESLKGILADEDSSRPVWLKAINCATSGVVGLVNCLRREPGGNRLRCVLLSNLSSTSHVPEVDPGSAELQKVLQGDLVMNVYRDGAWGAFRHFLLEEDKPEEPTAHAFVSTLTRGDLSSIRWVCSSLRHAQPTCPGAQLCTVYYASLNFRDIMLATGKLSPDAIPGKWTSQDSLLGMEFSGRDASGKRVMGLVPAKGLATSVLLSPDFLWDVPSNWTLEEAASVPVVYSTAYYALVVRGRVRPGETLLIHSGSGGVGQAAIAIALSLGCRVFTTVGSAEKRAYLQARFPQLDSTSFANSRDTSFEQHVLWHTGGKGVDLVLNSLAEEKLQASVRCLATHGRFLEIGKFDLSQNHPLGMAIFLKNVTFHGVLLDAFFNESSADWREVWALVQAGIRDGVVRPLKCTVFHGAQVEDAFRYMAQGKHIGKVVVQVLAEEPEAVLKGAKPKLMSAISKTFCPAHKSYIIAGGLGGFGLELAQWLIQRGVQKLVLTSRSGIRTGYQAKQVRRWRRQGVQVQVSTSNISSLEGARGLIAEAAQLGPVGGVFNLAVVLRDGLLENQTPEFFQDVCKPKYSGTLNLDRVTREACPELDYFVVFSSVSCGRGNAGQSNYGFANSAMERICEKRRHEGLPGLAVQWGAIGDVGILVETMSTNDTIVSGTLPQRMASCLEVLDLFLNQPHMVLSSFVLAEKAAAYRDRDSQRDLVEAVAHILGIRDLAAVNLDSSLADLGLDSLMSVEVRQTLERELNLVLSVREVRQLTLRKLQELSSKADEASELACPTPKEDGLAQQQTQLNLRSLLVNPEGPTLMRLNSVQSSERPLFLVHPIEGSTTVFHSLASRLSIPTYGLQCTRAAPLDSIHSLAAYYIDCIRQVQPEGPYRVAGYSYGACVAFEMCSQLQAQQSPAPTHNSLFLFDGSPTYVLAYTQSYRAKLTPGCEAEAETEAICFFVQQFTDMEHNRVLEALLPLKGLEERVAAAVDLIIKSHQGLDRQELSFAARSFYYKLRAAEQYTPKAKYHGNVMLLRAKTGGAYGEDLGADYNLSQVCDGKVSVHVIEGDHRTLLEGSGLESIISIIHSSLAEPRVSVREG
Yeast superoxide = yeast age-related superoxide inhibition as caloric restriction mimetic. S. cerevisiae aged cells, superoxide DHE fluorescence; active compounds read low. superoxide response (% of plate mean), % at 10 µM. hit rate 0.18% among 330,000. AID 2690;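 active = superoxide response under a set limit, about three screen SD below normal, cut at about 65% in these data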;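 note: yeast aged for seven days with compound at 30 °C before DHE staining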
MPTP block = inhibitors of mitochondrial permeability transition pore. isolated mouse mitochondria, Ca2+ swelling absorbance, 30 min. inhibition, % at 10 µM. AID 602449. hit rate 1.4% among 360,000;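 active = inhibition of 50% or more, scaled per plate between neutral and stimulator controls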
Yeast Mot1 SUMO = inhibits SUMO pathway, affecting Mot1-301 yeast growth | shares compounds with SUMO Mot1 rescue | S. cerevisiae Mot1-301 galactose growth, ATP luminescence, 24 h; -100 = growth of slx-deleted rescue strain | growth activity, percent, % at 42 µM | 2,300 tested, under 10 active | AID 493004;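 active = Signal drops as the depositor expects, and the fitted half-maximal dose is no more than ten times the top valid tested dose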;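 note: more negative values mean stronger growth rescue toward the control strain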
Hits are given with their value; i = inactive; nt = no result given; + = active, no number. A selection: hits, their analogues and other compounds. The true share with any hit is near 3.8%.

SMILES | aDG glyco act | H9c2 protect | SUMO Mot1 rescue | FAS TE block | Yeast superoxide | MPTP block | Yeast Mot1 SUMO
Cc1ccc2occ(/C=N/NC(=O)c3ccc(Cl)cc3)c(=O)c2c1 | i | i | i | i | i | i | nt
CCOc1ccc(NS(=O)(=O)c2ccc(C(=O)NCc3cccnc3)cc2)cc1 | i | i | 449 | i | i | i | i
COc1ccc(C(=O)CSc2nnc3ccc(-c4ccccn4)nn23)cc1 | i | i | 745 | i | i | i | i
COC(=O)Cc1ccc(NC(=S)NCCC(C)C)cc1 | i | i | i | i | i | i | nt
CCC(C)[C@H](N)c1nnc(SCC(=O)Nc2cccc(Cl)c2)o1 (stereo not given in full) | i | i | 557.6 | i | i | i | i
CC1([N+](=O)[O-])COC(c2cccc3ccccc23)OC1 (stereo not given) | i | i | nt | i | nt | i | nt
O=S(=O)(Nc1ccc(N2CCOCC2)cc1)c1cccs1 | i | i | 579 | i | i | i | i
CCOC(=O)c1ccc(CNC(=O)C2CCCCC2C(=O)OCC(F)(F)F)o1 (stereo not given) | i | i | + | i | i | i | i
O=C(O)Cn1c(SCCOc2ccccc2)nc2ccccc21 | i | i | i | i | i | i | nt
Cc1cc(NC(=O)CCC(=O)N(c2cccnc2)C(C(=O)NC2CCCC2)c2ccccc2)no1 (stereo not given) | i | i | + | i | i | i | i
COc1ccc(C(=O)NCc2ccc(-c3nc4ccccc4s3)cc2)cc1 | i | i | i | i | i | i | nt
Cc1ccc(/C(N)=N/OC(=O)/C=C/c2ccccc2)cc1 | i | i | 840 | i | i | i | i
CCCCOCCCNS(=O)(=O)Cc1ccccc1 | i | i | 366.3 | i | i | i | i
CCN(CC)C1CCN(C(=O)c2cc(COc3ccc(-n4cncn4)cc3)on2)C1 (stereo not given) | i | i | 512 | i | i | i | i
CCC(=O)N1CCc2cc(S(=O)(=O)CCC(=O)Nc3cccc(C)n3)ccc21 | i | i | + | i | i | i | i
CC(=O)Nc1ccc(NC(=O)c2cc(-c3cc(C)cc(C)c3O)n[nH]2)cc1 | i | i | i | i | i | i | nt
COc1ccc(S(=O)(=O)N2CCC(C(=O)NCCC(=O)Nc3ccc(Cl)cc3)CC2)cc1 | i | i | i | i | i | i | nt
O=C(CCNS(=O)(=O)c1ccccc1F)N1CCN(C/C=C/c2ccccc2)CC1 | i | i | i | i | i | i | nt
O=C(Nc1ncccc1O)C1CCN(S(=O)(=O)c2ccc3ccccc3c2)CC1 | i | i | i | i | i | i | nt
O=C(O)CCN1C(=O)/C(=C\c2cccc(OCC(=O)Nc3ccc(Cl)cc3)c2)SC1=S | i | i | i | i | i | i | nt
C[C@H](c1ccccc1)N1C[C@H](COCc2ccccc2)Oc2cc(N3CCC[C@H]3C(N)=O)ccc2S1(=O)=O | i | nt | nt | i | nt | i | nt
Cc1nc(N/N=C\c2ccc3c(c2)OCO3)sc1C | i | i | 497.5 | i | i | i | i
Cc1cc(-c2ccc(Cl)cc2Cl)c(C#N)c(=O)[nH]1 | i | i | 418 | i | i | i | i
COc1ccc(Nc2oc(-c3cccs3)nc2C#N)cc1 | i | i | 918.0 | i | i | i | i
CCCNc1c(NS(=O)(=O)c2ccc(Br)cc2)c(=O)oc2ccccc12 | i | i | i | i | i | i | nt
SMILES | aDG glyco act | H9c2 protect | SUMO Mot1 rescue | FAS TE block | Yeast superoxide | MPTP block | Yeast Mot1 SUMO
O=Cc1cccn1-c1c(C(=O)O)cnn1-c1ccccc1 | i | i | i | i | i | i | nt
O=C(CSC1=NNC(c2ccccn2)S1)Nc1ccccc1 (stereo not given) | i | i | i | i | i | i | nt
N/C(=N\OC(=O)CCC1CCCC1)c1ccccc1 | i | i | i | i | i | i | nt
CCOC(=O)c1ccc(N2CCOCC2)c(NC(=O)c2c(-c3ccccc3)noc2C)c1 | i | i | i | i | i | i | nt
CC(=O)O[C@H]1C(=O)[C@]2(C)[C@H]([C@H](OC(=O)c3ccccc3)[C@]3(O)C[C@H](OC(=O)[C@H](O)[C@@H](NC(=O)c4ccccc4)c4ccccc4)C(C)=C1C3(C)C)[C@]1(OC(C)=O)CO[C@@H]1C[C@@H]2O | i | i | i | i | i | i | nt
COc1ccc(-c2cc(C#N)nc(N3CCN(c4ccccc4)CC3)n2)cc1 | i | i | 425 | i | i | i | i
COCCN(C(=O)C1CC1)c1nnc(-c2ccc(C)cc2)s1 | i | i | 731 | i | i | i | i
COCc1c(C(=O)NC(C)c2ccc(S(N)(=O)=O)cc2)oc2ccccc12 (stereo not given) | i | i | i | i | i | i | nt
CCCNC(=O)COC(=O)CCC(=O)c1cccs1 | i | i | 422 | i | i | i | i
COc1cc(C(C)=O)ccc1OCC(=O)Nc1ccc2nc(C)sc2c1 | i | i | i | i | i | i | nt
Cc1nnc(SCC(=O)NC(C)(C)C)n1NCc1ccc(Cl)cc1 | i | i | 785 | i | i | i | i
Cn1nc(C(C)(C)C)c([N+](=O)[O-])c1C(=O)NC1CCCCC1 | i | i | i | i | i | i | nt
CC(=O)c1c(O)c(C)c(O)c2c1OC1=Cc3c(c(C)nn3C)C(=O)C12C (stereo not given) | i | i | nt | i | nt | i | nt
COc1cc(NC(=O)c2ccc(S(=O)(=O)N(C)c3ccccc3)cc2)cc(OC)c1 | i | i | nt | i | i | i | nt
Cn1c2ccccc2c2nnc(NN)nc21 | i | i | i | i | i | i | nt
Cc1c(CCC(=O)O)c(=O)n2c([nH]c3ccccc32)c1C#N | i | i | i | i | i | i | nt
CCOC(=O)c1cccc(NC(=O)C2CCCN(S(=O)(=O)c3c(C)n[nH]c3C)C2)c1 (stereo not given) | i | i | 458 | i | i | i | i
Cc1occc1C(=O)N1CCN(S(=O)(=O)c2ccc(F)cc2)CC1 | i | i | i | i | i | i | nt
CN(CC(=O)N1CCc2[nH]c3ccc(F)cc3c2C1)CC1OCCO1 | nt | nt | 736.2 | nt | i | nt | i
Cc1cc(NC(=O)CCC(=O)N(CC(=O)NCC2CCCO2)c2ccc(C(C)C)cc2)no1 (stereo not given) | i | i | i | i | i | i | nt
CC(C)(C)C(=O)Nc1ccc(C(=O)NCc2cccnc2)cc1 | i | i | 430 | i | i | i | i
C=C(C)Cc1c(C)c(C#N)c2[nH]c3ccccc3n2c1=O | i | i | 690 | i | i | i | i
CCCOC(=O)c1ccc(O)c(OC)c1 | i | i | 398 | i | i | i | i
COc1ccc(N2CCN(C(=O)C3CCCN(S(=O)(=O)c4ccc5c(c4)oc(=O)n5C)C3)CC2)cc1 (stereo not given) | i | i | 450 | i | i | i | i
COc1ccccc1C(=O)NCC(=O)N1CCN(S(=O)(=O)c2ccc3c(c2)OCCO3)CC1 | i | i | i | i | i | i | nt
C/C=C(/C(=C/C)c1ccc(O)cc1)c1ccc(O)cc1 | i | i | i | i | i | i | nt
O=C1OCCN1C(=O)[C@H]1[C@H](c2ccccc2)C(c2ccccc2)=NN1c1ccccc1 | i | i | nt | i | i | i | nt
O=C(Nc1cccnc1)c1ccccc1NS(=O)(=O)c1ccc(F)cc1 | i | i | i | i | i | i | nt
